The sample as a whole holds a higher share of hits than the screen did.
JMJD2E inh – qHTS Assay for Inhibitors of Human Jumonji Domain Containing 2E (JMJD2E) | JMJD2E catalytic domain, FDH-coupled NADH fluorescence (FDH is formaldehyde dehydrogenase) | Potency, µM (top dose mostly 57.1 µM), inactives show at the highest dose activity change, negative = inhibition, usual class: inhibitors | 1.6% of 230,000 active | AID 2147, 2009; active means well fitted inhibition curve with a large enough effect, not every such curve was filed as active; inconclusive means small, poorly fitted or top-dose-only effect, or another doubt; inactive means no such curve, though single readings can be large or run the other way;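 further: potency means the concentration at half of the fitted maximal effect; 0% = wells with enzyme and -100% = buffer wells without enzyme; nearly all actives have a fitted effect of over 50% in size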
Target sequence (B2RXH2 1-337 limits assumed): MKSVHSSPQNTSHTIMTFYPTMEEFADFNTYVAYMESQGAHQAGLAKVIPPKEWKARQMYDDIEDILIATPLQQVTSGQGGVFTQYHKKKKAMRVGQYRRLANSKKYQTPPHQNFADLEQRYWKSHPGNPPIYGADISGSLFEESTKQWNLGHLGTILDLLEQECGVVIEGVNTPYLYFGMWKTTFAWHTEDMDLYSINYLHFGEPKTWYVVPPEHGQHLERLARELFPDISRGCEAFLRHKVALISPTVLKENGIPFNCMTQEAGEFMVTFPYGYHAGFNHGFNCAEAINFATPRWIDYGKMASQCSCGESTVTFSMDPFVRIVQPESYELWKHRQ
Six1-Eya2 blk – qHTS Assay for Inhibitors of the Six1/Eya2 Interaction; AlphaScreen GST-Six1/His-Eya2 binding, biochemical; stronger effect = lower value; activity change, % (no concentration beside the values); 0.56% of 360,000 active
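Six1/Eya2 binding was read as AlphaScreen signal after compounds were pinned into GST-Six1 plus His-tagged Eya2 (5X stock 250/500 nM) in pH 8.0 Tris/NaCl/TCEP buffer, beads added, then incubated 1 h, 37 C, dark.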
CtBP-E1A blk – qHTS Assay for Inhibitors of the CtBP/E1A Interaction | AlphaScreen GST-E1A/His-CtBP binding, 1536-well; stronger effect = lower value | activity change, % (no concentration beside the values) | 0.49% of 340,000 active | CtBP / adenovirus E1A interaction (AlphaScreen) | AID 651724, 2012
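Steps: dispense buffer (Tris pH 8.0, NaCl 300 mM, TCEP 1 mM, BSA, Tween 20); add 5X protein mix (GST-E1A, His-CtBP, 125 nM each); pin 23 nL compound; 2 h at 37 °C, dark; add 5X beads (50 ug/mL); 1 h; read.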
L3MBTL1 block – qHTS Assay for the Inhibitors of L3MBTL1 | AlphaScreen L3MBTL1–H3K9me1 peptide binding | Potency, µM (highest dose often 57.1 µM), inactives show at the highest dose activity, negative = inhibition, most hits filed as inhibitors | 0.66% of 230,000 active | AID 485360, 2010; active means well fitted inhibition curve with a large enough effect; inconclusive means small, poorly fitted or top-dose-only effect; inactive means no such curve, though single readings can be large or run the other way; further: potency means the concentration at half of the fitted maximal effect; nearly all actives have a fitted effect of over 60% in size
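First, the protein-peptide complex forms for 30 min at room temperature (L3MBTL1 50 nM, biotinylated H3K9me1 peptide 75 nM). Next, compounds are pin-transferred and incubated 30 min. Finally, AlphaScreen beads are added and read after 30 min.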
The depositor's hits bear a star; ? = inconclusive; nt = no result given; ! = not confirmed by another sample; [ ] = dose if it differs, or a comment. Unless noted, no stated cut-off is given here; in the data, active means activity change below about -65%; inconclusive means mostly about -30% to -63%; inactive means weaker than that. Unless noted, on the % scale 0 is the no-effect control and ±100 the full control effect.

SMILES	JMJD2E inh	Six1-Eya2 blk	CtBP-E1A blk	L3MBTL1 block
O=c1[nH]c(=O)c2nnc(N/N=C\c3ccc(O)cc3)nc2[nH]1	3%	-75*	-65*	nt
CCCn1c(C)nc2c(NCCN(C(C)C)C(C)C)nc(C)nc21	13%	nt	nt	nt
O=C(C[n+]1ccccc1)N/N=C/c1cc(Br)ccc1O	nt	-88*	0	nt
CSC1=N/C(=C\c2ccc(C)o2)C(=O)S1	-1%	-2	-3	28µM*
COc1ccc(-c2nc3c(c4c2C[C@H](c2ccccc2)OC4)CN(S(=O)(=O)c2ccc(Cl)c4nonc24)CC3)c(C)c1	-9%[11.4 µM]	nt	nt	nt
COc1ccccc1-c1nccc(NCc2cccc(C)c2)n1	-11%	nt	nt	nt
Cc1ccc(C)n1-c1ccc(C(=O)O)cc1	14µM*	nt	nt	nt
O=[N+]([O-])c1cc(Br)c(O)c(/C=N/Nc2nnnn2-c2cccc3ccccc23)c1	?	?	-70*	nt
CCOC(=O)c1c(OCC)[nH]c2c1cc(O)c1ccccc12	22µM*	?	?	-6%
CC1(C(=O)O)CCC(C(=O)Nc2ccccc2O)C1(C)C (stereo not drawn)	4%	11	-6	nt
CCc1ccccc1NC(=O)C1CCN(C(=O)c2ccc([N+](=O)[O-])cc2)CC1	5%	1	1	2%
Cc1[nH]c2ccccc2c1/C=N/Nc1ccccn1	25µM*	nt	nt	?
NCCc1ccc(O)c(O)c1	13µM*	-1	-4	2%
CC(C)[C@@H](CC(=O)N[C@@H]1CCCC[C@H]1C(=O)N[C@H](CC(=O)N[C@@H](CCC(=O)O)CC(=O)O)Cc1c[nH]c2ccccc12)NC(=O)C[C@H](CO)NC(=O)[C@@H]1CNCC[C@H]1N	-19%	nt	nt	nt
CN(/N=C/c1cc(Br)cc(Br)c1O)c1cccc(C(F)(F)F)n1	nt	-16	0	nt
COC(=O)C1=C(C(=O)OC)[C@@H]2N(C)c3ccccc3[C@@]23C[C@@H](C(=O)OC)N(S(=O)(=O)c2ccc(C)cc2)C3=N1	-4%[11.4 µM]	nt	nt	nt
O=c1cc(-c2ccc(O)cc2)oc2cc(O[C@H]3OC(CO)C(O)C(O)C3O)cc(O)c12 (stereo partly drawn)	-10%	nt	nt	nt
O=C(/C=C/c1ccccc1)c1cc(Br)ccc(=O)c1O	13µM*	-25	-1	nt
O=C1NC(=Nc2ccc(O)cc2)S/C1=C/c1ccco1	-5%	0	-3	nt
Cc1ccc(OCC(=O)N/N=C/c2cccc3cccnc23)cc1	nt	-77*	-90*	nt
Cn1cnnc1SCC(=O)Nc1ccc2ccccc2c1	nt	-1	6	3%
CC/C=C\C[C@H]1C(=O)CC[C@@H]1CC(=O)O	7%	nt	nt	nt
COc1ccc2c(c1)N(S(=O)(=O)c1ccccc1)CCC2=O	-3%	0	5	5%
O=c1cc(-c2cccc(O)c2O)oc2ccccc12	7.1µM*	nt	nt	nt
COc1ccc(N2CCN(CCCNC(=O)C(=O)c3c(C)[nH]c4ccccc34)CC2)cc1	nt	-19	-22	nt
SMILES	JMJD2E inh	Six1-Eya2 blk	CtBP-E1A blk	L3MBTL1 block
COc1ccc(O)c(/C=N/NC(=O)CN2CCS(=O)(=O)CC2)c1	nt	?	-71*	nt
CN(C)S(=O)(=O)c1cccc(NC(=O)c2cccc(S(=O)(=O)N3CCc4ccccc43)c2)c1	nt	-1	nt	-3%
Cc1ccc2cc(N)ccc2n1	32µM*	0	0	-9%
COc1cccc(/C=N/NC(=O)CNC(=O)c2cccnc2)c1O	nt	-71*	-87*	nt
CSc1ccc(C=NNc2ccc(S(=O)(=O)Nc3ccccc3C(=O)O)cc2[N+](=O)[O-])cc1	nt	-14	2	20µM*
OCc1cn(Cc2ccc(O)c3ncccc23)cn1	nt	nt	nt	7.1µM*
Cc1nn(-c2ccccc2)c(C)c1/C=C/C(=O)OCC(=O)N(C)C1CCS(=O)(=O)C1 (stereo not drawn)	-12%	0	?	5%
C=CCn1c(COc2ccccc2)nnc1SCC(=O)N/N=C/c1cc(Cl)ccc1O	28µM*	?	?	nt
CCC1=C2CC[C@H]3C(=O)NC(=O)[C@H]3[C@H]2[C@@]2(C)C(=NCCOC)OC(=O)N2C1=O	-22%	nt	nt	nt
c1ccc(-c2cn3c(n2)-c2ccccc2C3)cc1	3.2µM*	-16	-3	-11%
COC(=O)c1ccccc1C(=O)N(c1ccccc1)c1ccccc1	nt	11	10	nt
Cc1ccccc1/C=C/c1cc[n+](C)cc1	25µM*	1	8	nt
O=C(NN=Cc1ccc(F)cc1)c1cccc(S(=O)(=O)N2CCCC2)c1	nt	0	-3	33%
CCn1nc(C(=O)Nc2nc(-c3ccccn3)cs2)c2ccccc2c1=O	nt	?	nt	-6%
